Compound activity as filed in PubChem.
BJeLR lethal = MLPCN primary cell-based screen for lethality selective to Ras in HRASV12 cells. BJeLR (HRASV12) viability, CellTiter-Glo ATP luminescence, 48 h. inhibition, % (test concentration not listed). actives 0.17% (n = 300,000). AID 1554, 2009; in the data active means inhibition above about 50%
PriA SSB inh = inhibitors of Klebsiella pneumoniae PriA binding to SSB C-terminal tail, primary screen, biochemical, AlphaScreen | AlphaScreen SSBct-PriA binding, biotinylated peptide | inhibition, % at 33 µM | AID 1272365, 2023 | actives 0.6% (n = 430,000); in the data active means inhibition mostly above about 37%, no sharp cut-off; inactive means mostly below about 20%
PrPC surface inh = inhibitors of human cell surface prion protein PrPC, primary screen, cell-based, TR-FRET | Major prion protein (Homo sapiens), P04156 | TR-FRET read-out | inhibition, % at 13.8 µM | actives 0.43% (n = 370,000) | AID 720596, 2013; in the data active means inhibition above about 24%
Yp Topo-I inh = Yersinia pestis topoisomerase I inhibitors, primary screen, biochemical, cleavage product accumulation, plate reader, single point; Y. pestis Topo-I cleavage product accumulation; activity, % at 10 µM; DNA topoisomerase I (Yersinia pestis CO92); actives 0.064% (n = 360,000); in the data active means activity above about 50%, passing the limit was not always enough
PrP 5UTR inh = inhibition of PrP 5' UTR reporter expression. inhibition, % (no concentration beside the values). actives 0.35% (n = 340,000). cell-based PrP 5' UTR mRNA reporter, plate reader; in the data active means inhibition above about 52%
PfHsp40 yeast = rescue of yeast from PfHsp40 toxicity, primary screen, S. cerevisiae, ATP luminescence | S. cerevisiae expressing PfHsp40, growth rescue | actives 0.68% (n = 340,000) | growth rescue, % at 12.5 µM; in the data active means growth rescue above about 28%, passing the limit was not always enough;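 further: yeast W303a lacking pdr1 and pdr3 grown in galactose medium; growth measured after three days at 30 °C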
PrPC confirm = confirmation of inhibitors of cell surface human prion protein, confirmation, cell-based, TR-FRET. shares compounds with PrPC surface inh. cell surface PrPC level. inhibition, % at 13.8 µM. actives 65% (n = 1,500). AID 743200, 2013; in the data active means inhibition above about 25%
LD9 cytotox = cytotoxicity in LD9 cells, cytotoxicity control for cell surface PrPc inhibitor project, cell-based, luminescence, high throughput | shares compounds with PrPC surface inh | luminescence viability | inhibition, % at 13.8 µM | actives 29% (n = 1,500) | AID 743201, 2013; in the data active means inhibition above about 9.5%
Each line names hits and unclear results; the compound was inactive in the other large screens (follow-up assays come after a bar, where shown). Hits are enriched below; roughly 1.7% of the tested compounds scored in any of these assays.

CCCCNC(=O)CSc1nc(Cc2ccccc2)nc2ccccc12	PrPC surface inh 28.5 | PrPC confirm 38.1 | LD9 cytotox inactive
Cc1cc(NC(=O)CSc2nc(-c3cccs3)nc3ccccc23)no1	PrPC surface inh 43.9 (no result: BJeLR lethal) | PrPC confirm 101.8 | LD9 cytotox inactive
CC1CCN(CC(=O)Nc2ccccc2-c2nc3ccccc3[nH]c2=O)CC1	none (no result: BJeLR lethal, PrPC surface inh, Yp Topo-I inh, PrP 5UTR inh, PfHsp40 yeast)
CC(C)c1nc(S(=O)(=O)NCC[C@H](O)C2CCOCC2)cn1C	none (no result: BJeLR lethal, PrPC surface inh, Yp Topo-I inh, PrP 5UTR inh, PfHsp40 yeast)
CCN(CC)c1ncnc2ccc(Br)cc12	PrPC surface inh 39.2 | PrPC confirm 41.5 | LD9 cytotox inactive
O=C(Nc1cnc(N2CCN(c3ccccc3)CC2)nc1)c1cnccn1	none (no result: BJeLR lethal, PrPC surface inh, Yp Topo-I inh, PrP 5UTR inh, PfHsp40 yeast)
Cc1cc2ccccc2n1CCNC(=O)C1CCCCC1	PrPC surface inh 36 | PrPC confirm inactive | LD9 cytotox inactive
Cc1cc(NC(=O)CSc2nc(CCC3CCCC3)nc3ccccc23)no1	PrPC surface inh 43.1 | PrPC confirm 55.6 | LD9 cytotox inactive
COc1ccc(OC)c(C(C[N+](=O)[O-])c2c(C)cc3ccccn23)c1 (stereo not given)	none
O=c1[nH]c2cc3c(cc2cc1CN(CC1CCCO1)S(=O)(=O)c1ccccc1)OCCO3 (stereo not given)	PrPC surface inh 55 | PrPC confirm inactive | LD9 cytotox inactive
Cc1c(C(=O)Nc2ccc(-c3nnc4n3CCCCC4)cc2)oc2ccc(Br)cc12	PrPC surface inh 40 | PrPC confirm 49 | LD9 cytotox inactive
CCN(CC)c1ccc(Nc2nc(N3CCOCC3)c3ccccc3n2)cc1	none
O=S(=O)(NCC[C@H](O)c1ccsc1)c1ccc(OC(F)(F)F)cc1	none (no result: BJeLR lethal, PrPC surface inh, Yp Topo-I inh, PrP 5UTR inh, PfHsp40 yeast)
O=C(Nc1nc(-c2ccccn2)cs1)c1cccc(S(=O)(=O)N2CCOCC2)c1	PriA SSB inh 81.3, PrPC surface inh 24.6 (no result: BJeLR lethal) | PrPC confirm 25.5 | LD9 cytotox 11.0
Cc1nc(C)c(CNC(=O)NCc2cccs2)s1	none (no result: BJeLR lethal, PrPC surface inh, Yp Topo-I inh, PrP 5UTR inh, PfHsp40 yeast)
CSCCC(C)(O)CNC(=O)c1cc(C)cs1 (stereo not given)	none (no result: BJeLR lethal, PrPC surface inh, Yp Topo-I inh, PrP 5UTR inh, PfHsp40 yeast)
O=C1C[C@H](CNS(=O)(=O)c2ccc(Br)cc2)CN1c1ccc2c(c1)OCO2	none (no result: BJeLR lethal, PrPC surface inh, Yp Topo-I inh, PrP 5UTR inh, PfHsp40 yeast)
COc1ccc(-c2cc(NCCc3ccncc3)n3ncnc3n2)cc1	PrPC surface inh 105.9 | PrPC confirm inactive | LD9 cytotox inactive
O=C(CCCS(=O)(=O)c1ccc(Cl)cc1)Nc1nnc(-c2ccc(Br)s2)o1	none (no result: BJeLR lethal, PrPC surface inh, Yp Topo-I inh, PrP 5UTR inh, PfHsp40 yeast)
COc1ccc(C(C)=O)cc1CSc1nnc(-c2ccncc2)n1C	none
COc1ccc(S(=O)(=O)NCc2ccco2)cc1C(=O)N1CCOCC1	none
c1ccc(Nc2nc(NCc3ccco3)c3ccccc3n2)cc1	PrPC surface inh 27.8 | PrPC confirm 35.2 | LD9 cytotox 15.4
CC(C)Cc1cc(C(=O)Nc2ccc3c(c2)OCO3)no1	PrPC surface inh 31.1 | PrPC confirm 29.2 | LD9 cytotox inactive
COc1ccc(CCNc2ncnc3c2cnn3Cc2ccccc2Cl)cc1OC	none (no result: BJeLR lethal, PrPC surface inh, Yp Topo-I inh, PrP 5UTR inh, PfHsp40 yeast)
Cc1ccc(-n2nc3ccc(NC(=S)NC(=O)/C=C/c4ccco4)cc3n2)cc1	PrPC surface inh 65.1 | PrPC confirm 42.1 | LD9 cytotox inactive
CCOC(=O)C(CC)Sc1nnc2c3cc(C)ccc3n(C)c2n1 (stereo not given)	PrPC surface inh 30 | PrPC confirm 35 | LD9 cytotox inactive
COc1cccc(C2C(=C(O)c3ccc4c(c3)OCCO4)C(=O)C(=O)N2CCCn2ccnc2)c1 (stereo not given)	none (no result: BJeLR lethal, PrPC surface inh, Yp Topo-I inh, PrP 5UTR inh, PfHsp40 yeast)
COc1ccc(N(CC(=O)NCCSc2ccccn2)S(C)(=O)=O)cc1	none
OC[C@H]1O[C@@H](c2nc3ccc(-c4nc(-c5ccc(Br)cc5)no4)cc3[nH]2)C[C@@H]1O	PrPC surface inh 29.1 (no result: BJeLR lethal, PriA SSB inh, PrP 5UTR inh, PfHsp40 yeast) | PrPC confirm inactive | LD9 cytotox inactive
